The results in this text go back to PubChem BioAssay AID687038 (Broad Institute, 2013).

The source made the active and inactive calls.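 How the source made its calls: active means curve showing a falling signal whose half-maximal concentration is at most twice the top valid dose; inconclusive means flat curve with a moderate drop, or an unreliable fit; inactive means the rest.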

This test in a line: endogenous miR-21 quantity in Huh7 cells – cell-based, RT-qPCR, dry powder, selectivity assay for miR-122 inhibitor project, dose response (AID 687038). The note with it: Huh7 miR-21 levels, qRT-PCR, 48 h; series mostly up to 35 µM; relative miR-21 level (fold): at the top concentration. (In general: Quantitative PCR measures a nucleic acid by following its amplification.)
Take `COCC(=O)N(C)C[C@H]1Oc2cc(-c3ccc(C#N)cc3)ccc2S(=O)(=O)N([C@@H](C)CO)C[C@H]1C`: the “relative miR-21 level (fold)” value was 0.872 fold (inactive).

Regarding `CCOC(=O)N1CCC(NC(=O)c2ccc3c(c2)sc2nc(-c4ccccc4)cn23)CC1`, the “relative miR-21 level (fold)” value was 1 fold (inactive). Consider `C[C@H]1CN([C@@H](C)CO)C(=O)c2cc(C#Cc3ccccc3F)cnc2O[C@H]1CN(C)C(=O)C1CCCCC1`, for which the “relative miR-21 level (fold)” value is 0.507 fold (inactive). The same measure for `COCC(=O)N(C)C[C@H]1Oc2cc(-c3ccccc3F)ccc2S(=O)(=O)N([C@@H](C)CO)C[C@H]1C`: 0.547 fold (inactive); for `CN(C)CCN1C(=O)c2cccc3cc(N)cc(c23)C1=O`: 2.02 fold (inactive).
